# HSP90 refold inh: blocks HSP90-mediated luciferase refolding in reticulocyte lysate. Rabbit reticulocyte lysate, luciferase refolding luminescence, 3 h. inhibition, % at 5.6 µM. hit rate 0.91% among 290,000;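 active means inhibition above the screen-wide mean plus 3 SD, computed separately per campaign, cut at about 16% in these data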;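 further: 0% = DMSO wells and 100% = 60 µM geldanamycin wells; inhibitors lower the luminescence because luciferase stays unfolded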
# SENP8 block-1: inhibitors of human SENP8 protease. Q96LD8. recombinant SENP8, Nedd8 substrate fluorescence. inhibition, % at 20 µM. hit rate 0.64% among 360,000. AID 602440; in the data active means inhibition mostly above about 40%, no sharp cut-off; inactive means mostly below about 27%
# Target sequence (Q96LD8 whole entry, looked up): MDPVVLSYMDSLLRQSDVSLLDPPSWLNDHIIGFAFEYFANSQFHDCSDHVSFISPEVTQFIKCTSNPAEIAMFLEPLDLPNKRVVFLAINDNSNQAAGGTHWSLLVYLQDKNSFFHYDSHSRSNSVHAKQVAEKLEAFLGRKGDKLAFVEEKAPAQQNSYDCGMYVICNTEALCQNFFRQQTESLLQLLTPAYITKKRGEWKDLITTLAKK
# SENP8 block-2: inhibitors of human SENP8 protease; purified SENP8, Z-RLRGG-aminoluciferin cleavage, luminescence; inhibition, % at 10 µM; hit rate 1.2% among 330,000; in the data active means inhibition above about 50%
# SENP7 inh: SENP7 protease inhibition; Q9BQF6; recombinant SENP7, Z-RLRGG-aminoluciferin luminescence, 40 min; inhibition, % at 5 µM; hit rate 1.5% among 330,000;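 active means inhibition above about 50% at the single test dose, limit read from the data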;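 further: plate controls were DMSO with enzyme for no effect and no enzyme buffer wells for full effect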
# Target sequence (Q9BQF6 706-1050 limits assumed): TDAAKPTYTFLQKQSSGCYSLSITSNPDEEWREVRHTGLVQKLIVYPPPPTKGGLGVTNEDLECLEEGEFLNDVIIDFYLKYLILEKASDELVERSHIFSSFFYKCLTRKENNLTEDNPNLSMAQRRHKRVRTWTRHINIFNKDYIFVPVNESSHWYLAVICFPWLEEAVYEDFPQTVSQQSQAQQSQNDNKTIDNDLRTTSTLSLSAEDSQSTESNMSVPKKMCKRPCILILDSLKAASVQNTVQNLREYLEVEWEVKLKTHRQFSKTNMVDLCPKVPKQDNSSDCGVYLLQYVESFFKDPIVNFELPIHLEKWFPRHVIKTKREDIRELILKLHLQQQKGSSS
# Platelet DG rel: modulates dense granule release in human platelets; human platelet-rich plasma, SFLLRN dense granule ATP release, luminescence; inhibition, %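 (compounds screened at 7.5 µM in platelet-rich plasma)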; hit rate 0.22% among 300,000; AID 1663;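 active means mean replicate score, as percent of positive control, at or above 50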
# SENP6 block: SENP6 protease inhibition; Recombinant SENP6 catalytic domain, aminoluciferin luminescence; inhibition, % at 10 µM; hit rate 1.8% among 330,000; AID 2599;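 active means inhibition above about 50% at the single tested dose, limit read from the data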;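 further: plate controls were DMSO wells with enzyme for no effect and DMSO wells lacking enzyme for full effect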
# * hit, by the source's call; i = inactive; nt = not tested or not shown. Compounds with a hit are over-represented: about 2.8% of the library has one in this group of screens.
SMILES,HSP90 refold inh,SENP8 block-1,SENP8 block-2,SENP7 inh,Platelet DG rel,SENP6 block
CCc1nnc(NC(=O)CSc2nc3c(cc2C#N)CCC3)s1,-5,i,-3,2,0,4
CC(=O)N(Cc1ccccc1)c1c(N)nc(N)[nH]c1=O,nt,22,5,-6,2,-7
COc1ccc(-c2ccc3oc(-c4ccsc4)cc(=O)c3c2)cc1F,nt,-485,-10,1,nt,-5
Cc1nn(-c2ccccc2)c(Cl)c1/C=N/NC(=O)c1ccn[nH]1,17*,7,23,38,2,17
Cc1ccc(-n2c(SCC(=O)OC(C)C)nnc2-c2ccccn2)cc1,5,35,2,2,-2,-2
Oc1ccc(-c2csc(Nc3cccc4ccccc34)n2)cc1O,4,-174,3,12,-7,16
COC(=O)c1ccc(NC(=O)C(=O)N2CCCC2)cc1,16*,35,-16,-6,9,4
O=C1C(NS(=O)(=O)c2cccs2)=C(N2CCOCC2)C(=O)c2ccccc21,1,42*,1,6,0,-13
COc1ccc(-c2cn(Cc3ccc([N+](=O)[O-])cc3)nn2)cc1,3,16,-7,6,2,5
O=c1[nH]c(S)nc2sc3c(c12)CCCC3,-2,-34,-1,-5,0,2
CS(=O)(=O)c1ccccc1C(=O)Nc1cccc2ncccc12,-3,6,-4,1,-3,1
Cc1c(NC(=S)N/N=C/c2ccc([N+](=O)[O-])cc2O)c(=O)n(-c2ccccc2)n1C,-1,40*,2,-4,15,0
COc1ccc(NC(=O)CN(C)C(=O)c2ccc(S(=O)(=O)Nc3ccccc3C)cc2)cc1,nt,-3,7,-1,nt,6
CCN(CC)C(CNC(=O)c1cc(=O)[nH]c2ccccc12)c1ccccc1Cl (stereo unspecified),2,-80,-1,4,-2,16
COc1ccc(C2C(C#N)=C(/N=C/N3CCN(C)CC3)OC3=C2C(=O)CC(C)(C)C3)cc1OC (stereo unspecified),0,5,-7,50*,-3,-27
Cc1[nH]n(-c2ccccc2)c(=O)c1/C=N/NC(=O)c1cccc([N+](=O)[O-])c1,4,52*,0,-1,nt,9
CN1CCN(C2=C(Cl)C(=O)c3ccccc3C2=O)CC1,nt,73*,nt,nt,nt,nt
CCCCN(C(=O)COc1ccc(F)cc1)c1c(N)n(CC(C)C)c(=O)[nH]c1=O,nt,1,nt,nt,nt,nt
CCOc1ccc(Br)cc1S(=O)(=O)NCC(c1ccc(OC)cc1)N1CCOCC1 (stereo unspecified),nt,0,nt,nt,nt,nt
O=c1c2ccccc2cnn1CCOc1ccccc1,68*,8,92*,93*,3,92*
COc1cccc(OCCNC(=O)c2ccc(C)cc2)c1,0,15,-1,4,9,-10
O=C(Nc1ccc(NC(=O)c2cccc([N+](=O)[O-])c2)cc1)c1cccc([N+](=O)[O-])c1,3,16,-21,12,-7,19
CCOC(=O)C1(C)C(=O)CC2c3nc4ccccc4cc3CN2C1=O (stereo unspecified),nt,-19,nt,nt,nt,nt
CC(/C=C/c1ccc(OCc2ccccc2)cc1)=N\O,-5,6,33,70*,12,43
Cc1nnsc1C(=O)N1CCCC(N2CCN(c3ccc(F)cc3)CC2)C1 (stereo unspecified),-4,3,0,5,1,-3
SMILES,HSP90 refold inh,SENP8 block-1,SENP8 block-2,SENP7 inh,Platelet DG rel,SENP6 block
O=C(Nn1cnnc1)c1ccccc1CCc1ccccc1,3,14,-5,-4,62*,-12
O=C(Nc1ccc(F)cc1)Nc1ccc2c(c1)CCC2,-4,0,-10,30,-11,-9
C[C@]12CCC[C@H](O1)c1c(cc3c(c1O)C(=O)c1c(O)cc(O)cc1C3=O)O2,nt,58*,-10,-7,0,-10
O=C(/C=C/c1ccccc1)c1c[nH]c2ccccc12,0,9,38,84*,8,58*
Cc1cccc2c(N=Nc3ccc(S(=O)(=O)Nc4cccc(Cl)c4)cc3[N+](=O)[O-])c(O)[nH]c12,13,47*,-11,0,-8,-5
COCCCNC(=O)c1ccc2c3c(onc13)-c1ccccc1C2=O,4,106*,38,18,-6,54*
O=C(NC1CCCCC1)C1CCN(C(=O)c2ccccc2Cl)CC1,-1,8,-12,-10,-8,-29
CCOC(=O)C1=CCN(S(=O)(=O)c2ccccc2Br)C1c1cccc(C)c1 (stereo unspecified),nt,7,nt,nt,nt,nt
CCCCn1c(SCN2C(=O)c3ccccc3C2=O)nc2cc(S(N)(=O)=O)ccc21,0,17,nt,nt,80*,nt
CC1=NN(c2ccccc2)C(=O)/C1=C\c1cn(C)c2ccccc12,3,26,0,6,-3,-10
COc1cc(/C=C2/C(=O)N(c3ccc(Br)cc3)N=C2C)cc([N+](=O)[O-])c1O,2,nt,5,18,7,-8
CCN1CCN(S(=O)(=O)Cc2ccccc2Cl)CC1,-5,5,-2,-5,2,-2
CCOc1ccc(S(=O)(=O)N2CN(c3cccc(C(C)=O)c3)c3nc4ccccc4nc32)cc1,nt,-437,-12,-7,nt,-24
CC(=O)Nc1cccc(NC(=O)c2oc3ccccc3c2C)c1,-4,nt,23,54*,-2,39
Cc1nc2sccn2c(=O)c1S(=O)(=O)NCC(C)c1ccccc1 (stereo unspecified),0,-155,-8,12,58*,2
COC1=C(OC)C(=O)C(CCCCCCCCCCO)=C(C)C1=O,27*,16,nt,nt,nt,nt
CCN(CC(=O)Nc1c(F)cccc1F)C(=O)CCNC(=O)c1ccco1,nt,6,-5,3,nt,-6
NS(=O)(=O)c1ccc(N/N=C/c2ccc(O)c(O)c2O)c([N+](=O)[O-])c1,0,106*,nt,nt,nt,nt
O=C(NC1=C(Nc2ccc(Cl)cc2)C(=O)c2ccccc2C1=O)c1ccccc1,0,52*,11,13,1,12
COc1ccc(-n2c(C(C)n3nc(C)c([N+](=O)[O-])c3C)n[nH]c2=S)cc1 (stereo unspecified),-5,4,-10,-1,0,-6
Cc1ccc2oc(C(=O)Nc3nonc3C)c(C)c2c1,7,2,-7,12,-4,-3
O=C(C1=C[C@H](C2CC2)C[C@H](OCCCCO)O1)N1CCN(Cc2ccc3c(c2)OCO3)CC1,17*,16,0,7,4,-6
Cc1cc(C)nc(N2CCN(C(=O)CCC(=O)Nc3nnc(C(C)C)s3)CC2)n1,-1,-5,2,6,2,-4
O=C(COC(=O)c1ccc(NC(=O)C2CC=CCC2C(=O)O)cc1)c1ccccc1 (stereo unspecified),4,16,2,4,5,21
C#CCn1cc(C=C2C(=O)c3ccccc3C2=O)c2ccccc21,2,38*,nt,nt,9,nt
SMILES,HSP90 refold inh,SENP8 block-1,SENP8 block-2,SENP7 inh,Platelet DG rel,SENP6 block
OC[C@H]1O[C@@H](n2cnc3c(NC4CCCC4)ncnc32)[C@H](O)[C@@H]1O,4,-2,8,4,57*,9
O=C(NCc1ccc2c(c1)OCO2)C1CCC(CNS(=O)(=O)c2ccccc2)CC1 (stereo unspecified),2,13,-2,1,61*,-28
Cc1cc(O)c(/C=N/Nc2ccc(Cl)cc2)c(=O)o1,0,-101,80*,56*,2,85*
CN(C)S(=O)(=O)c1cccc(NC(=O)CSc2nnnn2-c2ccccc2)c1,2,3,-2,2,50*,-9
CC(/C=N/NC(=O)c1sc(N)nc1C)=C\c1ccccc1,-5,-162,-1,69*,4,36
COc1ccc(N2CCN(C(=O)COC(=O)c3ccc(-n4nc(C)cc4C)cc3)CC2)cc1,nt,10,-3,2,nt,-18
